# Laboratory results reported in PubChem BioAssay (Tox21).
# Values without a mark were called inactive. Inconclusive results are not listed. A call without a number means that no potency is given here. Activity calls are given as the source filed them. Unless noted, the call rests on the fitted dose curve; in most records, active means well fitted curve in the direction sought with a large enough effect in the repeat runs; inconclusive means weak or mixed curves; inactive means no such curve, though single readings can be large; an effect the other way counts as inactive or inconclusive.
# How the values were obtained:
# [1] = qHTS RealTime-Glo MT Cell Viability Assay in HepG2 cells - 16 hour (AID 1224885); further: nearly all actives have a fitted effect of over 50% in size; further: potency means the concentration at half of the fitted maximal effect
# Summary of the method: (§1)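 Cells + NanoLuc/prosubstrate dispensed (600 cells/well) → 5 h at 37 C/5% CO2 → compounds in DMSO transferred → 40 h incubation at 37 C, luminescence read at 0, 8, 16, 24, 32, 40 h.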
# [2] = qHTS RealTime-Glo MT Cell Viability Assay in HEK293 cells - 24 hour (AID 1224886); further: nearly all actives have a fitted effect of over 50% in size; further: potency means the concentration at half of the fitted maximal effect; on activity change, negative = cytotoxicity: top concentration of the series differs between compounds
# Summary of the method: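 Tox21 10K qHTS, HEK293, 600 cells/well, RealTime-Glo reagent co-dispensed with cells; 5 h preincubation, compound by pintool, 37 C, luminescence at 0–40 h.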
# [3] = qHTS RealTime-Glo MT Cell Viability Assay in HEK293 cells - 8 hour (AID 1224887); further: nearly all actives have a fitted effect of over 50% in size; further: potency means the concentration at half of the fitted maximal effect; on activity change, negative = cytotoxicity: top concentration of the series differs between compounds
# Summary of the method: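 600 cells/well were plated with the nonlytic NanoLuc/prosubstrate reagent, pre-incubated 5 h, then given 23 nL of compound in DMSO. Incubation at 37 C for 40 h, with luminescence from viable-cell-reduced substrate read repeatedly from 0 h.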
# [4] = A CellTox Green Cytotoxicity Assay to monitor cytotoxicity in HEK293 cells - 16 hour (AID 1224888); further: nearly all actives have a fitted effect of over 35% in size
# Summary of the method: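 HEK293 cells, 600/well, were preincubated 5 hours and then exposed to compounds at 37 C for up to 40 hours. A cell-impermeant cyanine dye staining dead-cell DNA was read by fluorescence at 0, 8, 16, 24, 32 and 40 h time points.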
# [5] = qHTS RealTime-Glo MT Cell Viability Assay in HepG2 cells - 0 hour (AID 1224889); further: nearly all actives have a fitted effect of over 50% in size
# Summary of the method: as §1
# [6] = A CellTox Green Cytotoxicity Assay to monitor cytotoxicity in HepG2 cells - 8 hour (AID 1224890); further: nearly all actives have a fitted effect of over 45% in size
# Summary of the method: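 HepG2 cells, 600/well, preincubated 5 h with CellTox Green dye, then exposed to Tox21 compounds in DMSO at 37 C for up to 40 h. Dead-cell DNA fluorescence read at the indicated time point.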
# [7] = qHTS assay to identify small molecule antagonists of the estrogen receptor alpha (ER-alpha) signaling pathway using the BG1 cell line in the presence of 0.1 nM 17-beta-estradiol - cell viability counter screen (AID 1259241); further: nearly all actives have a fitted effect of over 40% in size
# Summary of the method: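 Viability in VM7Luc4E2 cells after 22 hr compound exposure under 0.1 nM 17beta-estradiol stimulation, by CellTiter-Fluor.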
# [8] = qHTS assay to identify small molecule antagonists of the androgen receptor (AR) signaling pathway using the MDA cell line in the presence of 0.5 nM R1881 - cell viability counter screen (AID 1259242); further: nearly all actives have a fitted effect of over 45% in size
# Summary of the method: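 MDA-kb2 cells (MMTV-luciferase, AR/GR responsive) were treated with compounds plus 0.5 nM R1881 (final) for 16 hr at 37C, 0% CO2. Viability was then read in the same wells as live-cell protease fluorescence (CellTiter-Fluor, 30 min).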
# [9] = biological target: Androgen receptor (Homo sapiens) (UniProt P10275); experiment: qHTS assay to identify small molecule antagonists of the androgen receptor (AR) signaling pathway using the MDA cell line in the presence of 0.5 nM R1881 (AID 1259243); further: nearly all actives have a fitted effect of over 50% in size; further: potency means the concentration at half of the fitted maximal effect
# Androgen receptor (Homo sapiens), sequence (P10275 whole entry, looked up): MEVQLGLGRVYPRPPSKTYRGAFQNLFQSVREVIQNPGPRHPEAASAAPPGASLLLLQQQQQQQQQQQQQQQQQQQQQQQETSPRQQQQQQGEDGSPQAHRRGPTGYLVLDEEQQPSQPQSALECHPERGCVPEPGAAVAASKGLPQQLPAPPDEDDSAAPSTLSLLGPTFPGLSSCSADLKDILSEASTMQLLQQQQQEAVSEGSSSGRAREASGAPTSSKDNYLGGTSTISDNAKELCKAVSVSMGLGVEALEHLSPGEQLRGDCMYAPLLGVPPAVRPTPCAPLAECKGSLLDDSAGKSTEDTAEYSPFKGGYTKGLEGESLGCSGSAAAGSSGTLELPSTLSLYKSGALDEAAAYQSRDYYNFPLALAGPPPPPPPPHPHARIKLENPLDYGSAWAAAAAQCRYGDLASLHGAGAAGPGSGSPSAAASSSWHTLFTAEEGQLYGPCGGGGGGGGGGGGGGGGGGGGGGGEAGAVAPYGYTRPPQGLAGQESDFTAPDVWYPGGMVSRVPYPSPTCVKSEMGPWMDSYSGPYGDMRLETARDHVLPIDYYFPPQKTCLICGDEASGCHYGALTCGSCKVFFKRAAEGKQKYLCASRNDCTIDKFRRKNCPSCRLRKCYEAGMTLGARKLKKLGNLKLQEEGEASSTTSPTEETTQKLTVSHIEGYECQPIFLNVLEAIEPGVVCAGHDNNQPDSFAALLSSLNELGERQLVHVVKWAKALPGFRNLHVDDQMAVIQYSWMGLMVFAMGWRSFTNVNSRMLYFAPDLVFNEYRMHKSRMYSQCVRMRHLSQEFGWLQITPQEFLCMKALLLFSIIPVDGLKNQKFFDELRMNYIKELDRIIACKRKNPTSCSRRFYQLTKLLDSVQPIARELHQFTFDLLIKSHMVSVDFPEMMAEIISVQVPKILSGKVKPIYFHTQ
# Summary of the method: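 MDA-kb2 cells (MMTV-luciferase, responsive to AR and GR) at 3,000/well, rested 5 h at 37C, 0% CO2, then given compounds plus 0.5 nM R1881 (final) for 16 hr. Luciferase read with ONE-Glo after 30 min at room temperature.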
# [10] = biological target: Estrogen receptor (Homo sapiens) (UniProt P03372); experiment: qHTS assay to identify small molecule antagonists of the estrogen receptor alpha (ER-alpha) signaling pathway using the BG1 cell line in the presence of 0.1 nM 17-beta-estradiol (AID 1259244); further: nearly all actives have a fitted effect of over 50% in size; further: potency means the concentration at half of the fitted maximal effect
# Estrogen receptor (Homo sapiens), sequence (P03372 whole entry, looked up): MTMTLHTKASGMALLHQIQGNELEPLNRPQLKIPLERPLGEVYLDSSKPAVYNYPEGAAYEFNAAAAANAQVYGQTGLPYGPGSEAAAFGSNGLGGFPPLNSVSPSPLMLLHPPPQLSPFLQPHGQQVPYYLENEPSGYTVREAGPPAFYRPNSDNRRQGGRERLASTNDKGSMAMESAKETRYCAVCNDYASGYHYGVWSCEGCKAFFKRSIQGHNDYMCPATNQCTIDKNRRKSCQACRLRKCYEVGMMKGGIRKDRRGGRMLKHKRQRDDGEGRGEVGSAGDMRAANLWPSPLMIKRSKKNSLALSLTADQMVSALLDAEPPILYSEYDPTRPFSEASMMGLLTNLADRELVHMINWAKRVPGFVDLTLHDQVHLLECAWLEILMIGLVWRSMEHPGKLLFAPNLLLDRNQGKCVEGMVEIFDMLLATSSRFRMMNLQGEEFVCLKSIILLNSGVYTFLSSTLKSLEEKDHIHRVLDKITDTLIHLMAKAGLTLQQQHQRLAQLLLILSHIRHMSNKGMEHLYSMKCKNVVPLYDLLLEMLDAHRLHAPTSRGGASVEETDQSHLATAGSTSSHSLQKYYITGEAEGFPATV
# Summary of the method: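 VM7Luc4E2 cells (endogenous full-length ER-alpha, 4×ERE-luciferase), kept 5 days in phenol red-free, charcoal-stripped FBS medium; 4,000 cells/well. Compounds added with 0.1 nM (final) 17beta-estradiol, 22 hr at 37C; luminescence read with ONE-Glo after 30 min.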
# [11] = qHTS assay to identify small molecule phospholipidosis (PLD) inducers (AID 1259344; active means well fitted curve in the direction sought with a large enough effect; an effect the other way counts as inactive or inconclusive)
# Summary of the method: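 HepG2 cells on collagen I, attached 4 h at 37 C, were co-treated with compound and LipidTOX Red dye for 24 h at 37 C, then fixed with paraformaldehyde plus Hoechst 33342 and imaged by high-content microscopy for phospholipid accumulation.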
# [12] = qHTS assay to identify small molecule HDAC inhibitors (AID 1259364); further: top concentration of the series differs between compounds; nearly all actives have a fitted effect of over 45% in size
# Summary of the method: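 Wild-type HCT-116 cells, plated overnight at 37 C, exposed to compounds 2 hr at 37 C; luminogenic HDAC-Glo substrate then added 30 min at room temperature. Luminescence reports relative endogenous class I/II HDAC activity.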
# [13] = qHTS assay to identify small molecule HDAC inhibitors - cell viability counter screen (AID 1259365)
# Summary of the method: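 Cytotoxicity was gauged in wild-type HCT-116 cells after a brief 2hr treatment with DMSO-dissolved compounds at 37C and 5% CO2, using CellTiter-Glo luminescence developed for 30min at room temperature.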
# [14] = qHTS assay to identify small molecule agonists of the sonic hedgehog signaling (Shh) pathway - cell viability counter screen (AID 1259366); further: nearly all actives have a fitted effect of over 50% in size
# Summary of the method: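 Stable Gli1-Luc NIH/3T3 clone, 2,000 cells/well. Compound exposure 24hr at 37C. Read-out: CellTiter-Fluor fluorescence.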
# [15] = qHTS assay to identify small molecule antagonists of the sonic hedgehog signaling (Shh) pathway - cell viability counter screen (AID 1259367); further: nearly all actives have a fitted effect of over 55% in size
# Summary of the method: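 NIH/3T3-derived Gli1-Luc reporter cells (2,000 per well) rested 4 hr at 37 C, then received DMSO compounds plus conditioned medium. After 23 hr of treatment, CellTiter-Fluor was added for 1 hr at 37C and fluorescence read.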
# [16] = qHTS assay to identify small molecule agonists of the sonic hedgehog signaling (Shh) pathway (AID 1259368; calls by dose curve;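 further: NIH/3T3-derived 3T3Gli1-Luc cells carrying a stable Gli1-driven firefly luciferase reporter; series mostly up to about 92 µM; nearly all actives have a fitted effect of over 15% in size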)
# Summary of the method: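 NIH/3T3-derived 3T3Gli1-Luc cells with stably integrated Gli1-driven firefly luciferase, 2,000 cells/well, compounds added after 4 hr. Incubated 24 hr at 37C, 5% CO2; luminescence read after 30 min with luciferase reagent at room temperature.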
# [17] = qHTS assay to identify small molecule antagonists of the sonic hedgehog signaling (Shh) pathway (AID 1259369; calls by dose curve; further: nearly all actives have a fitted effect of over 45% in size; further: potency means the concentration at half of the fitted maximal effect)
# Summary of the method: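 NIH/3T3-derived Gli1-Luc reporter cells plated 4 h, dosed with compound, then stimulated with conditioned medium for 24 h at 37 C. Firefly luciferase luminescence read after 30 min with detection reagent at room temperature.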
# [18] = biological target: Estrogen receptor beta (Homo sapiens) (UniProt Q92731); experiment: qHTS assay to identify small molecule agonists of the estrogen receptor beta (ER-beta) signaling pathway (AID 1259377; active means well fitted activation curve with a large enough effect in the signal ratio in the repeat runs, not every such curve was filed as active; the % refers to the signal ratio)
# Estrogen receptor beta (Homo sapiens), sequence (Q92731 whole entry, looked up): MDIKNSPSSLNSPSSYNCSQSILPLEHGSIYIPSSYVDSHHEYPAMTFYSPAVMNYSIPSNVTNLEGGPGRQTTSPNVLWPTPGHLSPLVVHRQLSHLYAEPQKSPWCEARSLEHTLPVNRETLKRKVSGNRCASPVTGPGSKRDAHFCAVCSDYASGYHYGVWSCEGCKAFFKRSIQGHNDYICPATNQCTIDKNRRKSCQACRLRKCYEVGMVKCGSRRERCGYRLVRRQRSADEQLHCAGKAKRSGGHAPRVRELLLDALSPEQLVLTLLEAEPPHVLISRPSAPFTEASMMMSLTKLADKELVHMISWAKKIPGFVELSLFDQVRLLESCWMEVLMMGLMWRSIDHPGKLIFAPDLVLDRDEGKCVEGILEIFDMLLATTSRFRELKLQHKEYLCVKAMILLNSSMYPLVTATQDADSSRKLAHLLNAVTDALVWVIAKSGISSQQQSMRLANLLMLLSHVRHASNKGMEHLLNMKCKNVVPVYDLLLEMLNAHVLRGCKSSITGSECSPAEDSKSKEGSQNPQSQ
# Summary of the method: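 Measured by fluorescence intensity from a B/G FRET beta-lactamase substrate (2 h, room temperature) in ER-beta-UAS-bla HEK293T cells treated with DMSO-dissolved compounds for 16 hr at 37C and 5% CO2.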
# [19] = biological target: Estrogen receptor beta (Homo sapiens) (UniProt Q92731); experiment: qHTS assay to identify small molecule antagonists of the estrogen receptor beta (ER-beta) signaling pathway (AID 1259378; active means well fitted inhibition curve with a large enough effect in the signal ratio in the repeat runs, not every such curve was filed as active; the % refers to the signal ratio; further: potency means the concentration at half of the fitted maximal effect)
# Summary of the method: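 ER-beta-UAS-bla HEK293T (GripTite) cells in 2% charcoal-stripped FBS medium were preincubated 6 hr at 37C, dosed with compound, then stimulated with 1 nM E2 (final) for 16 hr; beta-lactamase reporter read by B/G FRET fluorescence after 2 hr substrate loading.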
# [20] = qHTS assay to identify small molecule agonists of the androgen receptor (AR) signaling pathway in the presence of an antagonist - cell viability counter screen (AID 1259379); further: nearly all actives have a fitted effect of over 25% in size; further: potency means the concentration at half of the fitted maximal effect;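 on activity change, negative = cytotoxicity: MDA-kb2 human breast cancer cells carrying an MMTV luciferase reporter; series mostly up to about 92 µM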
# Summary of the method: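 MDA-kb2 cells (MMTV-luciferase, AR/GR), 3,000/well, 5 h attachment, then 3.0 µM nilutamide (final) and compounds at 15 concentrations. Viability by CellTiter-Fluor fluorescence after 16 h at 37 °C, 0% CO2, in the reporter wells.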
smiles,measurement,setting,value
CCCCCCCCCCCCCCCCC(C(=O)O)C(O)(CC(=O)O)C(=O)O (stereo unspecified),Potency,[1],inactive
same,Potency,[2],inactive
same,Potency,[3],inactive
same,Potency,[4],inactive
same,Potency,[5],inactive
same,Potency,[6],inactive
same,Potency,[7],inactive
same,Potency,[8],inactive
same,Potency,[9],inactive
same,Potency,[10],inactive
same,Potency,[11],inactive
same,Potency,[12],inactive
same,Potency,[13],inactive
same,Potency,[14],inactive
same,Potency,[15],inactive
same,Potency,[16],inactive
same,Potency,[17],inactive
same,outcome,[18],inactive
same,Potency,[19],inactive
same,Potency,[20],inactive
C/C=C/C(=O)OCC(C)C,Potency,[1],inactive
same,Potency,[2],inactive
same,Potency,[3],inactive
same,Potency,[4],inactive
same,Potency,[5],inactive
same,Potency,[6],inactive
same,Potency,[7],inactive
same,Potency,[8],inactive
same,Potency,[9],inactive
same,Potency,[10],inactive
same,Potency,[13],inactive
same,Potency,[14],inactive
same,Potency,[15],inactive
same,Potency,[17],inactive
same,Potency,[19],inactive
same,Potency,[20],inactive
COc1cc(OC)nc(NC(=O)NS(=O)(=O)Nc2ccccc2C(=O)N(C)C)n1,Potency,[1],inactive
same,Potency,[2],inactive
same,Potency,[3],inactive
same,Potency,[4],inactive
same,Potency,[5],inactive
same,Potency,[6],inactive
same,Potency,[8],inactive
same,Potency,[10],inactive
same,Potency,[12],inactive
same,Potency,[13],inactive
same,Potency,[14],inactive
same,Potency,[15],inactive
same,Potency,[16],inactive
same,Potency,[19],inactive
Nc1ccc(Oc2cccc(Oc3ccc(N)cc3)c2)cc1,Potency,[1],inactive
same,Potency,[2],inactive
same,Potency,[3],inactive
same,Potency,[4],inactive
same,Potency,[5],inactive
same,Potency,[6],inactive
same,Potency,[7],inactive
same,Potency,[8],inactive
same,Potency,[10],8.63 µM (active)
same,Potency,[12],inactive
same,Potency,[13],inactive
same,Potency,[14],inactive
same,Potency,[16],inactive
same,Potency,[17],8.63 µM (active)
CCCCCCCCCCCCS(=O)(=O)Cl,"activity change, negative = cytotoxic",[1],1.02% [at 15.8 µM]
same,"activity change, negative = cytotoxicity",[2],12.2% [at 15.8 µM]
same,"activity change, negative = cytotoxicity",[3],8.12% [at 15.8 µM]
same,activity change,[4],"2.57% [at 15.8 µM, hits give high values]"
same,"activity change, negative = cytotoxicity",[5],-8.49% [at 15.8 µM]
same,cytotoxicity increase,[6],-21% [at 15.8 µM]
same,"viability change, negative = cytotoxic",[8],-2.53% [at 19 µM]
same,"activity, negative = inhibition",[9],0.127% [at 19 µM]
same,"activity change, negative = cytotoxicity",[13],-1.8% [at 19 µM]
same,"viability change, negative = cytotoxic",[14],-2.48% [at 19 µM]
same,"viability change, negative = cytotoxic",[15],-1.82% [at 19 µM]
same,activity change,[16],"0.0807% [at 18.9 µM, hits give high values]"
same,"activity change, negative = inhibition",[17],18.4% [at 19 µM]
same,"activity, negative = inhibition",[19],-20.1% [at 19 µM]
same,"activity change, negative = cytotoxicity",[20],2.74% [at 19 µM]
c1ccc2c(c1)-c1ccc3ccc4cccc5cc-2c1c3c45,Potency,[1],inactive
same,Potency,[2],inactive
same,Potency,[3],inactive
same,Potency,[4],inactive
same,Potency,[5],inactive
same,Potency,[6],inactive
same,Potency,[7],inactive
same,Potency,[12],inactive
same,Potency,[13],inactive
same,Potency,[16],inactive
O=C(CCCCCCCCc1cccnc1)N1CCC(C=C(c2ccccc2)c2ccccc2)CC1,Potency,[1],49 µM (active)
same,Potency,[2],21.9 µM (active)
same,Potency,[3],21.9 µM (active)
same,Potency,[4],inactive
same,Potency,[5],inactive
same,Potency,[6],inactive
same,Potency,[7],inactive
same,Potency,[9],27.3 µM (active)
same,Potency,[12],inactive
same,Potency,[13],inactive
same,Potency,[15],inactive
same,Potency,[16],inactive
same,Potency,[17],17.2 µM (active)
same,Potency,[19],15.4 µM (active)
same,Potency,[20],61.1 µM (active)
O=C(c1ccccc1)c1ccc(Cl)cc1,Potency,[1],inactive
same,Potency,[2],inactive
same,Potency,[3],inactive
same,Potency,[4],inactive
same,Potency,[5],inactive
same,Potency,[6],inactive
same,Potency,[7],inactive
same,Potency,[8],inactive
same,Potency,[10],inactive
same,Potency,[12],inactive
same,Potency,[13],inactive
same,Potency,[20],inactive
